Experimental data from PMC5540273 (PLoS ONE, 2017).

Assays:
Conditions in all cases: concentration: 1 μM, replicates: in singlicate; n = 1
ADCK4 = tested on: ADCK4
AKT1 = tested on: AKT1
AKT2 = tested on: AKT2
AKT3 = tested on: AKT3
ALK = tested on: ALK
AMPK-alpha1 = tested on: T1, AMPK-alpha1
T1 construct: gene PRKAA1

AMPK-alpha2 = tested on: T2, AMPK-alpha2
T2 construct: gene PRKAA2

ANKK1 = tested on: ANKK1
ARK5 = tested on: T3, ARK5
T3 construct: gene NUAK1

ASK1 = tested on: T4, ASK1
T4 construct: gene MAP3K5

ASK2 = tested on: T5, ASK2
T5 construct: gene MAP3K6

AURKA = tested on: AURKA
AURKB = tested on: AURKB
AURKC = tested on: AURKC
AXL = tested on: AXL
BIKE = tested on: T6, BIKE
T6 construct: gene BMP2K

BLK = tested on: BLK
BMPR1A = tested on: BMPR1A
BMPR1B = tested on: BMPR1B
BMPR2 = tested on: BMPR2
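Note: KINOMEscan kinase panel screen.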

Cc1ccc(C(=O)Nc2ccc(Nc3ccnc4cc(-c5nccs5)ccc34)cc2O)cc1.Cl [GW494702]
%Inh (ADCK4): 34% | %Inh (AKT1): 12% | %Inh (AKT2): 6% | %Inh (AKT3): 0% | %Inh (ALK): 0% | %Inh (AMPK-alpha1): 20% | %Inh (AMPK-alpha2): 0% | %Inh (ANKK1): 21% | %Inh (ARK5): 14% | %Inh (ASK1): 9% | %Inh (ASK2): 0% | %Inh (AURKA): 100% | %Inh (AURKB): 91.3% | %Inh (AURKC): 61% | %Inh (AXL): 9% | %Inh (BIKE): 9% | %Inh (BLK): 97% | %Inh (BMPR1A): 0% | %Inh (BMPR1B): 0% | %Inh (BMPR2): 12%

Cl.Cl.NCC(NC(=O)c1cc(-c2ccccc2)c(-c2ccnc3[nH]ccc23)s1)c1ccccc1 (stereo not drawn) [GSK1321561]
%Inh (ADCK4): 89% | %Inh (AKT1): 57% | %Inh (AKT2): 0% | %Inh (AKT3): 80% | %Inh (ALK): 27% | %Inh (AMPK-alpha1): 5% | %Inh (AMPK-alpha2): 0% | %Inh (ANKK1): 0% | %Inh (ARK5): 16% | %Inh (ASK1): 0% | %Inh (ASK2): 1% | %Inh (AURKA): 33% | %Inh (AURKB): 0% | %Inh (AURKC): 69% | %Inh (AXL): 46% | %Inh (BIKE): 79% | %Inh (BLK): 58% | %Inh (BMPR1A): 4% | %Inh (BMPR1B): 0% | %Inh (BMPR2): 0%

O=C(Nc1cccc(Oc2ccc3nc(NC(=O)C4CC4)cn3n2)c1)c1ccccc1C(F)(F)F
%Inh (ADCK4): 12% | %Inh (AKT1): 0% | %Inh (AKT2): 0% | %Inh (AKT3): 0% | %Inh (ALK): 22% | %Inh (AMPK-alpha1): 0% | %Inh (AMPK-alpha2): 3% | %Inh (ANKK1): 1% | %Inh (ARK5): 0% | %Inh (ASK1): 0% | %Inh (ASK2): 0% | %Inh (AURKA): 89% | %Inh (AURKB): 92.8% | %Inh (AURKC): 77% | %Inh (AXL): 75% | %Inh (BIKE): 79% | %Inh (BLK): 25% | %Inh (BMPR1A): 0% | %Inh (BMPR1B): 0% | %Inh (BMPR2): 0%

Nc1ncc(-c2ccc3nccc(-c4ccncc4)c3c2)cc1S(=O)(=O)N1CCOCC1 [GSK1627798]
%Inh (ADCK4): 24% | %Inh (AKT1): 0% | %Inh (AKT2): 12% | %Inh (AKT3): 0% | %Inh (ALK): 30% | %Inh (AMPK-alpha1): 0% | %Inh (AMPK-alpha2): 0% | %Inh (ANKK1): 5% | %Inh (ARK5): 0% | %Inh (ASK1): 0% | %Inh (ASK2): 0% | %Inh (AURKA): 0% | %Inh (AURKB): 0% | %Inh (AURKC): 6% | %Inh (AXL): 36% | %Inh (BIKE): 24% | %Inh (BLK): 100% | %Inh (BMPR1A): 0% | %Inh (BMPR1B): 0% | %Inh (BMPR2): 0%

c1ccc(-c2cnc3nccnn23)cc1 [AH20685]
%Inh (ADCK4): 17% | %Inh (AKT1): 0% | %Inh (AKT2): 0% | %Inh (AKT3): 0% | %Inh (ALK): 20% | %Inh (AMPK-alpha1): 0% | %Inh (AMPK-alpha2): 0% | %Inh (ANKK1): 0% | %Inh (ARK5): 0% | %Inh (ASK1): 0% | %Inh (ASK2): 0% | %Inh (AURKA): 0% | %Inh (AURKB): 13% | %Inh (AURKC): 0% | %Inh (AXL): 0% | %Inh (BIKE): 0% | %Inh (BLK): 37% | %Inh (BMPR1A): 0% | %Inh (BMPR1B): 0% | %Inh (BMPR2): 0%

Cc1ccc(S(=O)(=O)Nc2ccc(Nc3nccc(Nc4cccc5[nH]ncc45)n3)cc2)cc1 [GSK581271]
%Inh (ADCK4): 87% | %Inh (AKT1): 0% | %Inh (AKT2): 0% | %Inh (AKT3): 0% | %Inh (ALK): 24% | %Inh (AMPK-alpha1): 0% | %Inh (AMPK-alpha2): 0% | %Inh (ANKK1): 0% | %Inh (ARK5): 5% | %Inh (ASK1): 0% | %Inh (ASK2): 0% | %Inh (AURKA): 99.8% | %Inh (AURKB): 37% | %Inh (AURKC): 52% | %Inh (AXL): 0% | %Inh (BIKE): 65% | %Inh (BLK): 0% | %Inh (BMPR1A): 0% | %Inh (BMPR1B): 0% | %Inh (BMPR2): 4%

CN1CCN(CCCNc2nccc(-c3c(-c4ccc(F)cc4)nn4cc(C(F)(F)F)ccc34)n2)CC1 [GW621581]
%Inh (ADCK4): 97.1% | %Inh (AKT1): 0% | %Inh (AKT2): 0% | %Inh (AKT3): 0% | %Inh (ALK): 9% | %Inh (AMPK-alpha1): 0% | %Inh (AMPK-alpha2): 19% | %Inh (ANKK1): 0% | %Inh (ARK5): 21% | %Inh (ASK1): 6% | %Inh (ASK2): 0% | %Inh (AURKA): 0% | %Inh (AURKB): 11% | %Inh (AURKC): 0% | %Inh (AXL): 10% | %Inh (BIKE): 11% | %Inh (BLK): 50% | %Inh (BMPR1A): 0% | %Inh (BMPR1B): 0% | %Inh (BMPR2): 0%

NCCCC(NC(=O)c1cc(Br)c(-c2ccnc3[nH]ccc23)s1)c1ccccc1.O=C(O)C(F)(F)F.O=C(O)C(F)(F)F (stereo not drawn) [GSK1287544]
%Inh (ADCK4): 38% | %Inh (AKT1): 89% | %Inh (AKT2): 52% | %Inh (AKT3): 91.8% | %Inh (ALK): 32% | %Inh (AMPK-alpha1): 17% | %Inh (AMPK-alpha2): 35% | %Inh (ANKK1): 0% | %Inh (ARK5): 54% | %Inh (ASK1): 0% | %Inh (ASK2): 0% | %Inh (AURKA): 74% | %Inh (AURKB): 56% | %Inh (AURKC): 95.7% | %Inh (AXL): 74% | %Inh (BIKE): 97.9% | %Inh (BLK): 0% | %Inh (BMPR1A): 0% | %Inh (BMPR1B): 0% | %Inh (BMPR2): 21%

Cl.c1ccc(-c2ccc3c(Nc4ccc5[nH]ccc5c4)ccnc3c2)nc1 [GW440138]
%Inh (ADCK4): 38% | %Inh (AKT1): 0% | %Inh (AKT2): 0% | %Inh (AKT3): 0% | %Inh (ALK): 25% | %Inh (AMPK-alpha1): 0% | %Inh (AMPK-alpha2): 0% | %Inh (ANKK1): 11% | %Inh (ARK5): 4% | %Inh (ASK1): 0% | %Inh (ASK2): 0% | %Inh (AURKA): 8% | %Inh (AURKB): 0% | %Inh (AURKC): 1% | %Inh (AXL): 0% | %Inh (BIKE): 2% | %Inh (BLK): 70% | %Inh (BMPR1A): 0% | %Inh (BMPR1B): 5% | %Inh (BMPR2): 26%
